Measurements as given in PubChem BioAssay (Tox21).
Results filed as inconclusive are left out. Where a call stands in place of a potency, no number is given. Calls of active or inactive are those of the source. Unless noted, calls follow the shape of the dose curve; as a rule, active = well fitted curve in the direction sought with a large enough effect in the repeat runs; inconclusive = weak or mixed curves; inactive = no such curve, though single readings can be large; an effect the other way counts as inactive or inconclusive.

What was measured:
[1] = qHTS assay to identify small molecule antagonists of the estrogen related receptor (ERR) signaling pathway - cell viability counter screen (AID 1224818);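 also: series mostly up to about 46 µM; viability measured after 17.5 h of compound exposure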
Summary of the method: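 Cytotoxicity check run alongside the ERR antagonist screen: cells exposed to test compounds 17.5 h at 37 C, viability taken as CellTiter-Fluor fluorescence intensity.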

[2] = qHTS assay to identify small molecule antagonists of the estrogen related receptor (ERR) signaling pathway (AID 1224819; also: series mostly up to about 46 µM; nearly all actives have a fitted effect of over 50% in size)
Summary of the method: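 ERR reporter cells were plated at 2,000 cells/well and left 6 h at 37 C/5% CO2 before pin-tool transfer of compounds in DMSO. After 18 h at 37 C, One-Glo was added and luminescence was read 30 min later at room temperature.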

[3] = qHTS assay to identify small molecule agonists of the estrogen related receptor (ERR) signaling pathway (AID 1224820); also: potency is read from the fitted curve at half-maximal effect
Summary of the method: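 After 6 h plating (2,000 cells/well) and 18 h compound treatment at 37 C, ERR cells were lysed with One-Glo and luminescence read after 30 min at room temperature.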

[4] = system: estrogen-related receptor alpha (ERRalpha) with PGC-1alpha coactivator, human; experiment: qHTS assay to identify small molecule antagonists of the estrogen related receptor signaling pathway with the pleiotropic PPARgamma coactivator (PGC) (AID 1224821; calls by dose curve;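 also: series mostly up to about 46 µM; lower luminescence signal means antagonism of PGC/ERR signalling; nearly all actives have a fitted effect of over 50% in size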)
Summary of the method: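 Luminescence from One-Glo luciferase reagent (30 min, room temperature) measured after 18 h compound treatment at 37 °C. Cells carry the PGC/ERR reporter and were seeded 6 h prior to dosing.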

[5] = qHTS assay to identify small molecule antagonists of the estrogen related receptor signaling pathway with the pleiotropic PPARgamma coactivator (PGC) cell viability counter screen (AID 1224822;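 also: series mostly up to about 46 µM; viability read after 17.5 h compound exposure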)
Summary of the method: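 Viable cell signal (CellTiter-Fluor, 30 min, 37 C/5% CO2) was measured in PGC/ERR cells after a 17.5 h compound incubation.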

[6] = qHTS assay to identify small molecule agonists of the estrogen related receptor signaling pathway with the pleiotropic PPARgamma coactivator (PGC) (AID 1224823)
Summary of the method: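 Luminescence from One-Glo reagent (30 min, room temperature) was read after 18 h compound treatment at 37 C of PGC/ERR cells plated 6 h beforehand; compounds delivered in DMSO by pin tool.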

**Q.** What does the source list for C[C@@H](NCCc1ccc(O)cc1)[C@@H](O)c1ccc(O)cc1?
**A.** Potency [1]: inactive; Potency [2]: inactive; Potency [3]: inactive; Potency [4]: inactive; Potency [5]: inactive

**Q.** For N[C@@H](Cc1ccc(O)c(O)c1)C(=O)O, which Potency [1] is on record?
**A.** inactive

**Q.** What about the Potency [2] of the same compound?
**A.** inactive

**Q.** And the Potency [3]?
**A.** inactive

**Q.** What about the Potency [4] of the same compound?
**A.** inactive

**Q.** And the Potency [5]?
**A.** inactive

**Q.** What does the source list for OCC1NCC(O)C(O)C1O (stereo unspecified)?
**A.** Potency [1]: inactive; Potency [2]: inactive; Potency [3]: inactive; Potency [4]: inactive; Potency [5]: inactive; Potency [6]: inactive

**Q.** Which Potency [1] does the source give for O=C(O)CCC(=O)N1CCCC1C(=O)O (stereo unspecified) here?
**A.** inactive

**Q.** What about the Potency [2] of the same compound?
**A.** inactive

**Q.** What about the Potency [3] of the same compound?
**A.** inactive

**Q.** And the Potency [4]?
**A.** inactive

**Q.** And the Potency [5]?
**A.** inactive

**Q.** Which results are given for N#CC(C#N)=C(N)/C(C#N)=C/c1ccc(O)cc1?
**A.** Potency [1]: inactive; Potency [2]: inactive; Potency [3]: inactive; Potency [4]: inactive; Potency [5]: inactive

**Q.** Which results are given for NC1(C(=O)O)CC1?
**A.** Potency [1]: inactive; Potency [2]: inactive; Potency [3]: inactive; Potency [4]: inactive; Potency [5]: inactive

**Q.** For O=C(O)c1cc(=O)cc(C(=O)O)[nH]1, which Potency [1] is on record?
**A.** inactive

**Q.** What about the Potency [2] of the same compound?
**A.** inactive

**Q.** And the Potency [3]?
**A.** inactive

**Q.** And the Potency [4]?
**A.** inactive

**Q.** And the Potency [5]?
**A.** inactive

**Q.** What about the Potency [6] of the same compound?
**A.** inactive

**Q.** Which results are given for NC(N)=NCCCCN=C(N)N?
**A.** Potency [1]: inactive; Potency [2]: inactive; Potency [3]: inactive; Potency [4]: inactive; Potency [5]: inactive; Potency [6]: inactive

**Q.** Which Potency [1] does the source give for CCCCCCCCCCC/C=C\C(C)(C)/C=C\CCCC(=O)O here?
**A.** inactive

**Q.** And the Potency [2]?
**A.** inactive

**Q.** And the Potency [3]?
**A.** inactive

**Q.** And the Potency [4]?
**A.** inactive

**Q.** And the Potency [5]?
**A.** inactive

**Q.** What about the Potency [6] of the same compound?
**A.** inactive

**Q.** Which Potency [1] does the source give for Brc1cc2c(cc1[C@H]1Nc3ccccc3[C@H]3C=CC[C@H]31)OCO2 here?
**A.** inactive

**Q.** And the Potency [2]?
**A.** inactive

**Q.** And the Potency [3]?
**A.** inactive

**Q.** What about the Potency [4] of the same compound?
**A.** inactive

**Q.** And the Potency [5]?
**A.** inactive

**Q.** For Cn1cc(C(=O)OCC2CCN(CCNS(C)(=O)=O)CC2)c2ccccc21, which Potency [1] is on record?
**A.** inactive

**Q.** And the Potency [2]?
**A.** inactive

**Q.** And the Potency [3]?
**A.** inactive

**Q.** What about the Potency [4] of the same compound?
**A.** inactive

**Q.** What about the Potency [5] of the same compound?
**A.** inactive

**Q.** For CN1CCc2cc(NC(=O)Nc3cccnc3)ccc21, which Potency [1] is on record?
**A.** inactive

**Q.** What about the Potency [2] of the same compound?
**A.** inactive

**Q.** What about the Potency [3] of the same compound?
**A.** 9.08 µM (active)

**Q.** And the Potency [4]?
**A.** inactive

**Q.** And the Potency [5]?
**A.** inactive

**Q.** With S=c1[nH]c(-c2ccccc2)cn1-c1ccccc1 as the compound, how does the Potency [1] read?
**A.** inactive

**Q.** And the Potency [2]?
**A.** inactive

**Q.** What about the Potency [3] of the same compound?
**A.** inactive

**Q.** What about the Potency [4] of the same compound?
**A.** inactive

**Q.** And the Potency [5]?
**A.** inactive

**Q.** What about the Potency [6] of the same compound?
**A.** inactive

**Q.** With CCCCC#Cc1nc(NC)c2ncn([C@@H]3O[C@H](CO)[C@@H](O)C3O)c2n1 (stereo partly specified) as the compound, how does the Potency [1] read?
**A.** inactive

**Q.** And the Potency [2]?
**A.** inactive

**Q.** And the Potency [3]?
**A.** inactive

**Q.** And the Potency [4]?
**A.** inactive

**Q.** And the Potency [5]?
**A.** inactive

**Q.** For CNCCC=C1c2ccccc2CCc2ccccc21, which Potency [1] is on record?
**A.** inactive

**Q.** And the Potency [2]?
**A.** inactive

**Q.** And the Potency [3]?
**A.** inactive

**Q.** What about the Potency [4] of the same compound?
**A.** inactive

**Q.** And the Potency [5]?
**A.** inactive

**Q.** With Cc1cc(NC(=O)Nc2ccc3c(ccn3C)c2)sn1 as the compound, how does the Potency [1] read?
**A.** inactive

**Q.** And the Potency [2]?
**A.** inactive

**Q.** What about the Potency [3] of the same compound?
**A.** 10.2 µM (active)

**Q.** And the Potency [4]?
**A.** inactive

**Q.** What about the Potency [5] of the same compound?
**A.** inactive

**Q.** Which Potency [1] does the source give for O=C(O)c1cc(=O)c2c(Cl)cc(Cl)cc2[nH]1 here?
**A.** inactive

**Q.** And the Potency [2]?
**A.** inactive

**Q.** And the Potency [3]?
**A.** inactive

**Q.** What about the Potency [4] of the same compound?
**A.** inactive

**Q.** What about the Potency [5] of the same compound?
**A.** inactive

**Q.** For CN1[C@@H](CC(=O)c2ccccc2)CCC[C@H]1C[C@H](O)c1ccccc1, which Potency [1] is on record?
**A.** inactive

**Q.** What about the Potency [2] of the same compound?
**A.** inactive

**Q.** What about the Potency [3] of the same compound?
**A.** inactive

**Q.** And the Potency [4]?
**A.** inactive

**Q.** What about the Potency [5] of the same compound?
**A.** inactive

**Q.** And the Potency [6]?
**A.** inactive

**Q.** What does the source list for CNc1ncnc2c1ncn2[C@@H]1O[C@H](CO)C(O)[C@H]1O (stereo partly specified)?
**A.** Potency [1]: inactive; Potency [2]: inactive; Potency [3]: inactive; Potency [4]: inactive; Potency [5]: inactive
